# From ChEMBL document CHEMBL3988442, “University of Dundee, Small-Polar-MMV Screening Library” (2021)
# In all, about 69,000 compounds went through this assay and about 1,000 (1.4%) showed an effect of 50% or more. The full list was thinned out, with strong results kept by preference.
# Test system: Leishmania donovani
# Test: Leishmania intramacrophage assay
# Type: functional, organism-based
# Set-up: scale not given: in the data most compounds retested in dose-response had high values
compound,measurement,setting,value
Cc1c(C(=O)NCc2ccnc(OCC(F)(F)F)c2)cnn1C,Percent Effect,30 µM,34.3%
O=C(c1ccccn1)N1CCc2c(nc(N3CCCC3)[nH]c2=O)C1,Percent Effect,"30 µM, 30.03 µM",-2.348%
Cc1cnn(-c2cccc(N3CCCCC3)n2)c1,Percent Effect,"30.3 µM, […]",-15%
Cc1cnn(-c2cccc(N3CCCC3)n2)c1,Percent Effect,"30.3 µM, […]",88.75%
Cc1cnn(-c2cccc(N3CCN(c4cc(C)nc(C)n4)CC3)n2)c1,Percent Effect,"30.3 µM, […]",-8.114%
c1c(CN2CCOCC2)nc2n1CCN(CC1CC1)C2,Percent Effect,"30.3 µM, […]",2.759%
CCc1csc(C2CCCN(C(=O)c3ccco3)C2)n1 (stereo not drawn),Percent Effect,30 µM,-22.84%
Cc1cccc(NS(=O)(=O)c2cc(C(=O)O)oc2C)c1,Percent Effect,"30.3 µM, […]",8.685%
COC(=O)c1ccn(COc2ccccc2Cl)n1,Percent Effect,"30.3 µM, […]",-5.219%
CC(C)(C)NC(=O)c1ccn(COc2ccccc2Cl)n1,Percent Effect,"30.3 µM, […]",62.54%
CC(C)(C)NC(=O)c1ccn(COc2c(Cl)cccc2Cl)n1,Percent Effect,"30.3 µM, […]",6.361%
c1nc(N2CCOC(Cn3cncn3)C2)c2cc[nH]c2n1 (stereo not drawn),Percent Effect,30 µM,24.06%
COCCN1CCCC(c2ncc(C(=O)N(C)C)c(C)n2)C1 (stereo not drawn),Percent Effect,"30.3 µM, […]",-9.482%
Cc1nc(NCC2CC2)nc2c1COCC21CCN(C(=O)C(C)(C)C)C1 (stereo not drawn),Percent Effect,"30.3 µM, […]",-5.86%
COCCC(=O)N1CCC2(COCc3c(C)nc(NCC4CC4)nc32)C1 (stereo not drawn),Percent Effect,"30 µM, 30.03 µM",4.108%
Cc1nc(NCC2CC2)nc2c1COCC21CCN(C(=O)NC(C)C)C1 (stereo not drawn),Percent Effect,"30.3 µM, […]",52.42%
Cn1ccnc1CN1CCC2(CC1)COC2.O=C(O)C(F)(F)F,Percent Effect,"30.3 µM, […]",21.73%
O=C(CN1CC(c2ccccc2)CC1=O)NCc1cc2n(n1)CCNC2 (stereo not drawn),Percent Effect,"30.3 µM, […]",29.23%
O=C(CN1CCC(c2ccccc2)CC1)NCc1cc2n(n1)CCNC2,Percent Effect,"30.3 µM, […]",55.19%
O=C(CN1CCOc2ccccc2C1)NCc1cc2n(n1)CCNC2,Percent Effect,"30.3 µM, […]",5.311%
c1ccc(C2CCCN(Cc3cc4n(n3)CCNC4)CC2)cc1 (stereo not drawn),Percent Effect,"30.3 µM, […]",58.47%
CC(=O)N1CC[C@H]2OCC[C@@]2(C(=O)NCCc2ccccn2)C1.O=C(O)C(F)(F)F,Percent Effect,"30.3 µM, […]",-0.5887%
CNc1snc(C)c1C(=O)N1CCCC(n2cccn2)C1 (stereo not drawn),Percent Effect,30 µM,20.79%
N#Cc1ccccc1N1CCCN(C(=O)CCc2ccco2)CC1,Percent Effect,"30.3 µM, […]",17.14%
CN(C(=O)C1(C#N)CCCCC1)c1nccs1,Percent Effect,"30.3 µM, […]",12.59%
Cn1nc(Cn2ccnc2)c2c1CN(C(=O)c1ccoc1)C2.O=C(O)C(F)(F)F,Percent Effect,"30.3 µM, […]",54.37%
Cc1ccoc1C(=O)N1Cc2c(Cn3ccnc3)nn(C)c2C1.O=C(O)C(F)(F)F,Percent Effect,"30.3 µM, […]",12.09%
Cn1nc(Cn2ccnc2)c2c1CN(Cc1ccoc1)C2.O=C(O)C(F)(F)F.O=C(O)C(F)(F)F,Percent Effect,"30.3 µM, […]",2.195%
COCc1nc2n(n1)CCCC2Nc1nc(C)ns1 (stereo not drawn),Percent Effect,"30.3 µM, […]",-12.79%
O=C(CC1CCC2(CC1)CCN(Cc1nccs1)CC2)N1CC=CC1,Percent Effect,"30.3 µM, […]",-13.52%
NC(=O)C(NCc1ccc(Cl)s1)c1ccccc1 (stereo not drawn),Percent Effect,"30.3 µM, […]",22.99%
CC(C)(C)c1ncc(CNc2ccccc2SCCC(N)=O)s1,Percent Effect,"30.3 µM, […]",-11.51%
Cc1ccc(CNc2ccccc2SCCC(N)=O)s1,Percent Effect,"30.3 µM, […]",58.74%
CC(C)(C)c1nc(CNc2ccccc2SCCC(N)=O)cs1,Percent Effect,"30.3 µM, […]",-34.53%
NC(=O)CCSc1ccccc1NCc1ccc(Cl)s1,Percent Effect,"30.3 µM, […]",57.16%
NC(=O)C(NC(=O)CCc1ccc(Cl)s1)c1ccccc1 (stereo not drawn),Percent Effect,"30.3 µM, […]",20.24%
Cc1nn(C)c(C)c1CN(C)C(=O)c1cccc(CCC(C)(C)O)c1,Percent Effect,"30.3 µM, […]",45.36%
O=C(O)C(F)(F)F.O=C(c1ccc[nH]1)N1CCCn2c(CNC3CCC3)nnc2C1,Percent Effect,"30.3 µM, […]",19.78%
Cc1ccccc1-c1cncc(C2CCN(C3CCOCC3)CC2)n1,Percent Effect,"30.3 µM, […]",-12.97%
C1CCC(c2nc3c(c(N4CCN5CCCC5C4)n2)CCNCC3)C1 (stereo not drawn),Percent Effect,"30.3 µM, […]",52.04%
NCC1CCN(c2nc(C3CCCC3)nc3c2CCNCC3)C1 (stereo not drawn),Percent Effect,"30.3 µM, […]",-3.279%
C1CCC(c2nc3c(c(N4CC(N5CCOCC5)C4)n2)CCNCC3)C1,Percent Effect,"30.3 µM, […]",33.91%
CCc1cn[nH]c1C1CCN(c2cc(C)c3cccc(OC)c3n2)CC1,Percent Effect,"30.3 µM, […]",13.27%
Cn1cnc(-c2nc(C(=O)NCCN3CCOCC3)c3ccccn23)c1,Percent Effect,"30.3 µM, […]",40.37%
COCCNC(=O)c1nc(-c2cn(C)cn2)n2ccccc12,Percent Effect,"30.3 µM, […]",36.99%
Cn1cnc(-c2nc(C(=O)NCCN3CCCC3)c3ccccn23)c1,Percent Effect,"30.3 µM, […]",50.91%
COCCN1CCN(Cc2nccs2)[C@H]2CS(=O)(=O)C[C@H]21,Percent Effect,"30.3 µM, […]",-6.4%
O=C(NCCC(=O)N1CCCC1)c1nn(-c2ccccc2F)cc1O,Percent Effect,"30 µM, 30.03 µM",-0.1897%
Cc1ncsc1CCC(=O)N1CCn2cccc2C1c1cccnc1 (stereo not drawn),Percent Effect,"30.3 µM, […]",18.51%
Cc1ccc(CN(C)Cc2nc3ccc(F)cc3[nH]2)cn1,Percent Effect,"30.3 µM, […]",12.06%
CNS(=O)(=O)c1ccc(CN(C)Cc2nc3ccc(F)cc3[nH]2)cc1,Percent Effect,"30.3 µM, […]",-17.23%
CN(Cc1cnc(C(C)(C)C)nc1)Cc1nc2ccc(F)cc2[nH]1,Percent Effect,"30.3 µM, […]",52.7%
Cc1c(C(=O)NCC2CCS(=O)(=O)C2)cnn1-c1ccccc1 (stereo not drawn),Percent Effect,"30.3 µM, […]",-5.688%
CN(C)C(=O)c1cccnc1-c1ccc2c(c1)OCO2,Percent Effect,"30.3 µM, […]",11.7%
C[C@@H]1CN(Cc2cc3ccccc3n2C)CC[C@]1(C)O,Percent Effect,"30.3 µM, […]",19.22%
C[C@@H]1CN(Cc2cc3ccccc3n2C)CC[C@@]1(O)C1CC1,Percent Effect,"30.3 µM, […]",34.38%
Cc1ccc2c(c1)cc(CN1CC[C@](C)(O)[C@H](C)C1)n2C,Percent Effect,"30.3 µM, […]",50.4%
CC(C(=O)N1CCN(CCOc2ccccc2)CC1)n1cncn1 (stereo not drawn),Percent Effect,"30.3 µM, […]",10.7%
CCOCC1CN(S(=O)(=O)C2CC2)Cc2cnn(C)c21 (stereo not drawn),Percent Effect,"30.3 µM, […]",-42.59%
CN(CC(=O)N1CCCC1)C(=O)c1ccccc1Nc1ccccc1,Percent Effect,"30.3 µM, […]",-2.979%
CCc1cnc(N)nc1NC(C)c1cnn(C)c1 (stereo not drawn),Percent Effect,"30.3 µM, […]",1.659%
CCc1cnc(N)nc1N[C@@H](C)c1ncccc1C,Percent Effect,"30.3 µM, […]",22.19%
CCc1cnc(N)nc1NC(C)c1ccc(C)c(C)c1 (stereo not drawn),Percent Effect,"30.3 µM, […]",88.85%
CC(C)OC[C@H]1CCC[C@]12CN(S(=O)(=O)c1cn(C)cn1)CCO2,Percent Effect,"30.3 µM, […]",9.701%
NC(c1ccc(F)cc1)c1cccs1 (stereo not drawn),Percent Effect,"30.3 µM, […]",6.777%
CN(C)CCO[C@@H]1CC[C@H]2[C@H]1OCCN2C(=O)c1ccccc1F,Percent Effect,"30.3 µM, […]",24.56%
CC(C)c1nccc(C2(c3ccccc3Cl)CCNCC2)n1,Percent Effect,"30.3 µM, […]",86.79%
CC(C)c1nccc(CN2CCC(O)(CN3CCCCC3)C2)n1 (stereo not drawn),Percent Effect,"30.3 µM, […]",18.94%
O=c1[nH]cccc1-c1nccc(C2(c3ccccc3Cl)CCNCC2)n1,Percent Effect,"30.3 µM, […]",3.768%
Clc1ccccc1C1(c2ccnc(-c3ccncc3)n2)CCNCC1,Percent Effect,"30 µM, 30.03 µM",69.77%
Clc1ccccc1C1(c2ccnc(-c3ncccn3)n2)CCNCC1,Percent Effect,"30 µM, 30.03 µM",15.9%
CC(C)(C)c1nccc(C2(c3ccccc3Cl)CCNCC2)n1,Percent Effect,"30.3 µM, […]",98.02%
CC(C)c1nccc(CN2CCCC(O)(CN3CCCC3)C2)n1 (stereo not drawn),Percent Effect,"30.3 µM, […]",-4.495%
CCC1C(=O)NCCN1c1ccnc(C(C)(C)C)n1 (stereo not drawn),Percent Effect,"30.3 µM, […]",-23.65%
CC(C)CSCCN1CCN(S(C)(=O)=O)CC1,Percent Effect,"30.3 µM, […]",-11.46%
O=C(c1ccccc1)N1C[C@@H]2CC[C@H](C1)N(C(=O)CN1CCOCC1)C2,Percent Effect,"30.3 µM, […]",12.92%
CCNc1c(C#N)c(=O)n(C)c(=O)n1C,Percent Effect,"30.3 µM, […]",22.41%
OC1CCN(c2ccnc(NCCN3CCc4ccccc4C3)n2)C1 (stereo not drawn),Percent Effect,"30.3 µM, […]",47%
OC1CCN(c2ccnc(NCCc3ccccc3Cl)n2)C1 (stereo not drawn),Percent Effect,"30.3 µM, […]",64.18%
OC1CCN(c2ccnc(NCCc3ccccc3Cl)n2)CC1,Percent Effect,"30.3 µM, […]",-1.281%
Cc1cc(=O)c(C(=O)Nc2cccc(CCN3CCCC3)c2)c[nH]1,Percent Effect,"30.3 µM, […]",12.01%
Cc1ccc(F)c(C(=O)Nc2cccc(CCN3CCCC3)c2)c1,Percent Effect,"30.3 µM, […]",51.62%
Cn1cc(C(=O)Nc2cccc(CCN3CCCC3)c2)ccc1=O,Percent Effect,"30.3 µM, […]",25.83%
CN(C(=O)c1cccc2[nH]ncc12)C1CCN(c2ccccn2)CC1,Percent Effect,"30 µM, 30.03 µM",-37.63%
COc1c(C)cc(CNCc2ccnc(N3CCOCC3)c2)cc1C.Cl,Percent Effect,30 µM,54.99%
COc1cc(CNCc2ccnc(N3CCOCC3)c2)cc(OC)c1,Percent Effect,30 µM,28.31%
COc1cc(CNCc2ccnc(N3CCOCC3)c2)cc(Cl)c1OC,Percent Effect,"30 µM, 30.03 µM",26.59%
O=C(CCc1ccco1)Nc1ncn(CC(=O)N2CCCCCC2)n1,Percent Effect,"30.3 µM, […]",4.673%
Cn1ncc2c(NC3CCCN(C(=O)C4CC4)C3)nc(C(C)(C)C)nc21 (stereo not drawn),Percent Effect,"30.3 µM, […]",-38.63%
Cn1ncc2c(N[C@H]3CC[C@@H](N)CC3)nc(C(C)(C)C)nc21,Percent Effect,"30.3 µM, […]",100.6%
Cn1ncc2c(N[C@H]3CCCC[C@@H]3O)nc(C(C)(C)C)nc21,Percent Effect,"30.3 µM, […]",44.26%
CSCC[C@@H]1CN2CCC[C@H]2CN1Cc1cn(C)nc1C,Percent Effect,"30.3 µM, […]",-2.658%
O=C(COCc1nc(-c2ccncc2)no1)N1CCCCC1,Percent Effect,"30.3 µM, […]",-11.93%
CC1CCCCN1C(=O)COCc1nc(-c2ccncc2)no1 (stereo not drawn),Percent Effect,"30.3 µM, […]",55.9%
O=C(COCc1nc(-c2ccncc2)no1)N1CCCC1,Percent Effect,"30 µM, 30.03 µM",18.4%
O=C(Nc1cccc(F)c1)C1CCN(Cc2noc(C3CC3)n2)CC1,Percent Effect,"30.3 µM, […]",33.46%
CN(Cc1ccc(C(=O)O)cc1)C(=O)c1sccc1OC(F)F,Percent Effect,"30.3 µM, […]",18.71%
CCC1(CO)CCCN(C(=O)c2cc(COc3cccc(F)c3)[nH]n2)C1 (stereo not drawn),Percent Effect,"30.3 µM, […]",65.29%
CCC1(CO)CCCN(C(=O)c2cc(COc3ccccc3F)[nH]n2)C1 (stereo not drawn),Percent Effect,"30.3 µM, […]",-9.881%
CCC1(CO)CCN(C(=O)c2cc(COc3ccccc3F)[nH]n2)CC1,Percent Effect,"30.3 µM, […]",-10.91%
Cc1cccc(CN2CCn3c(COc4ncccn4)nnc3C2)n1,Percent Effect,"30.3 µM, […]",26.49%
COCCn1cc(CCC(=O)Nc2c(C)nn(C)c2C)c2ccccc21,Percent Effect,"30.3 µM, […]",-5.699%
CC(C)c1nc(CN(C)C2CCN(CCc3ccncc3)C2)no1 (stereo not drawn),Percent Effect,30 µM,35.17%
